# Reference: PubChem BioAssay
# Active and inactive are the calls of the source.
# Assays:
# [1] = small molecules captured by biotinylated probe aFSTL3 – biochemical, small-molecule microarray, fluorescence 635/667, stem cell growth factor project, primary screen (AID 1064); details: higher = more signal;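 note: measures binding of the biotinylated anti-FSTL3 antibody to printed compounds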
# [2] = binders from COS7 lysate, DM2A8 probe, primary screen, torsin A project, cell lysate, small-molecule microarray, fluorescence 635/667 (AID 1065); details: higher = more signal, COS7 lysate expressing mutant human TOR1A
# [3] = small molecules captured by biotinylated probe aFGF2 – biochemical, small-molecule microarray, fluorescence 635/667, stem cell growth factor project, primary screen (AID 1067); details: higher = more signal;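 note: measures binding of biotinylated aFGF2 protein to printed compounds on slides; z-score merges feature fluorescence and signal-to-noise across triplicate slides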
# [4] = small molecules captured by biotinylated probe aFGF10 – biochemical, small-molecule microarray, fluorescence 635/667, stem cell growth factor project, primary screen (AID 1071); details: higher = more signal;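 note: score merges 667 nm spot intensity and signal to noise from triplicate slides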
# [5] = target: Neurogenic locus notch homolog protein 2 (Homo sapiens) (UniProt Q04721); assay: small molecules binding Notch2 protein – biochemical, small-molecule microarray, 635 nm fluorescence, stem cell growth factors, primary screen (AID 1073); details: higher = more signal
# [6] = target: Pro-neuregulin-1, membrane-bound isoform (Homo sapiens) (UniProt Q02297); assay: small molecules binding neuregulin-1 protein – biochemical, small-molecule microarray, fluorescence 635/667, psychiatric disease protein project, primary screen (AID 1075); details: NRG1 binding, 635 nm fluorescence, higher = more signal;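 note: score combines 667 nm spot fluorescence with signal to noise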
# [7] = system: Neuregulin-1 EGF-like domain; assay: small molecules binding NRG1 EGF domain – biochemical, small-molecule microarray, 635 nm fluorescence, primary screen (AID 1081); details: higher = more signal;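 note: binding of the protein to compounds printed on small-molecule microarray slides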
# [8] = FRG1 expression reporter modulators in myotubes – cell-based, C2C12 myotubes, firefly/Renilla luciferase, luminescence, FRG1 inhibition for FSHD, primary screen (AID 1084); details: FRG1 promoter luciferase, higher = more signal, called active from +8 up or from −8 down
# [9] = small molecules captured by biotinylated probe aFST – biochemical, small-molecule microarray, fluorescence 635/667, stem cell growth factor project, primary screen (AID 1086); details: higher = more signal;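 note: score merges 667 nm fluorescence with signal-to-noise of each printed compound spot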
# [10] = binders of probe aHhip on microarray, primary screen, stem cell growth factor project, biochemical, small-molecule microarray, fluorescence 635/667 (AID 1087); details: higher = more signal;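 note: score merges spot fluorescence at 667nm with spot signal to noise ratio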
# Pro-neuregulin-1, membrane-bound isoform (Homo sapiens), sequence (Q02297 whole entry, looked up, the tested form may be a part, canonical isoform): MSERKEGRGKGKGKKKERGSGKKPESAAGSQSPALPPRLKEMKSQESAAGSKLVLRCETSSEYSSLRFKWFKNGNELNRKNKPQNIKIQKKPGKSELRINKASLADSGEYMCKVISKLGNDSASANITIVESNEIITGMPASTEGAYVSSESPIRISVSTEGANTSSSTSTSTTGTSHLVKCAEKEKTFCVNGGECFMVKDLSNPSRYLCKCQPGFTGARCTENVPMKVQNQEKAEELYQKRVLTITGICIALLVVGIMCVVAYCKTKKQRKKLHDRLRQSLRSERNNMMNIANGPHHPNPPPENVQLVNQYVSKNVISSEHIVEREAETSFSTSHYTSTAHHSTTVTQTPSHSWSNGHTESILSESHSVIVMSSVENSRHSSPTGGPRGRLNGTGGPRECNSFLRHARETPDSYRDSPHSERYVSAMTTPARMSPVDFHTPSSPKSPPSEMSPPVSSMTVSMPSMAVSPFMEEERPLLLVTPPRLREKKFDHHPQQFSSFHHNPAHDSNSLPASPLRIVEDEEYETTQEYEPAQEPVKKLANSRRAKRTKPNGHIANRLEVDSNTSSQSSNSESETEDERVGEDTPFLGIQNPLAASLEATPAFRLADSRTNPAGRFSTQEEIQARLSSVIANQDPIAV
# Neurogenic locus notch homolog protein 2 (Homo sapiens), sequence (Q04721 whole entry, looked up, canonical isoform): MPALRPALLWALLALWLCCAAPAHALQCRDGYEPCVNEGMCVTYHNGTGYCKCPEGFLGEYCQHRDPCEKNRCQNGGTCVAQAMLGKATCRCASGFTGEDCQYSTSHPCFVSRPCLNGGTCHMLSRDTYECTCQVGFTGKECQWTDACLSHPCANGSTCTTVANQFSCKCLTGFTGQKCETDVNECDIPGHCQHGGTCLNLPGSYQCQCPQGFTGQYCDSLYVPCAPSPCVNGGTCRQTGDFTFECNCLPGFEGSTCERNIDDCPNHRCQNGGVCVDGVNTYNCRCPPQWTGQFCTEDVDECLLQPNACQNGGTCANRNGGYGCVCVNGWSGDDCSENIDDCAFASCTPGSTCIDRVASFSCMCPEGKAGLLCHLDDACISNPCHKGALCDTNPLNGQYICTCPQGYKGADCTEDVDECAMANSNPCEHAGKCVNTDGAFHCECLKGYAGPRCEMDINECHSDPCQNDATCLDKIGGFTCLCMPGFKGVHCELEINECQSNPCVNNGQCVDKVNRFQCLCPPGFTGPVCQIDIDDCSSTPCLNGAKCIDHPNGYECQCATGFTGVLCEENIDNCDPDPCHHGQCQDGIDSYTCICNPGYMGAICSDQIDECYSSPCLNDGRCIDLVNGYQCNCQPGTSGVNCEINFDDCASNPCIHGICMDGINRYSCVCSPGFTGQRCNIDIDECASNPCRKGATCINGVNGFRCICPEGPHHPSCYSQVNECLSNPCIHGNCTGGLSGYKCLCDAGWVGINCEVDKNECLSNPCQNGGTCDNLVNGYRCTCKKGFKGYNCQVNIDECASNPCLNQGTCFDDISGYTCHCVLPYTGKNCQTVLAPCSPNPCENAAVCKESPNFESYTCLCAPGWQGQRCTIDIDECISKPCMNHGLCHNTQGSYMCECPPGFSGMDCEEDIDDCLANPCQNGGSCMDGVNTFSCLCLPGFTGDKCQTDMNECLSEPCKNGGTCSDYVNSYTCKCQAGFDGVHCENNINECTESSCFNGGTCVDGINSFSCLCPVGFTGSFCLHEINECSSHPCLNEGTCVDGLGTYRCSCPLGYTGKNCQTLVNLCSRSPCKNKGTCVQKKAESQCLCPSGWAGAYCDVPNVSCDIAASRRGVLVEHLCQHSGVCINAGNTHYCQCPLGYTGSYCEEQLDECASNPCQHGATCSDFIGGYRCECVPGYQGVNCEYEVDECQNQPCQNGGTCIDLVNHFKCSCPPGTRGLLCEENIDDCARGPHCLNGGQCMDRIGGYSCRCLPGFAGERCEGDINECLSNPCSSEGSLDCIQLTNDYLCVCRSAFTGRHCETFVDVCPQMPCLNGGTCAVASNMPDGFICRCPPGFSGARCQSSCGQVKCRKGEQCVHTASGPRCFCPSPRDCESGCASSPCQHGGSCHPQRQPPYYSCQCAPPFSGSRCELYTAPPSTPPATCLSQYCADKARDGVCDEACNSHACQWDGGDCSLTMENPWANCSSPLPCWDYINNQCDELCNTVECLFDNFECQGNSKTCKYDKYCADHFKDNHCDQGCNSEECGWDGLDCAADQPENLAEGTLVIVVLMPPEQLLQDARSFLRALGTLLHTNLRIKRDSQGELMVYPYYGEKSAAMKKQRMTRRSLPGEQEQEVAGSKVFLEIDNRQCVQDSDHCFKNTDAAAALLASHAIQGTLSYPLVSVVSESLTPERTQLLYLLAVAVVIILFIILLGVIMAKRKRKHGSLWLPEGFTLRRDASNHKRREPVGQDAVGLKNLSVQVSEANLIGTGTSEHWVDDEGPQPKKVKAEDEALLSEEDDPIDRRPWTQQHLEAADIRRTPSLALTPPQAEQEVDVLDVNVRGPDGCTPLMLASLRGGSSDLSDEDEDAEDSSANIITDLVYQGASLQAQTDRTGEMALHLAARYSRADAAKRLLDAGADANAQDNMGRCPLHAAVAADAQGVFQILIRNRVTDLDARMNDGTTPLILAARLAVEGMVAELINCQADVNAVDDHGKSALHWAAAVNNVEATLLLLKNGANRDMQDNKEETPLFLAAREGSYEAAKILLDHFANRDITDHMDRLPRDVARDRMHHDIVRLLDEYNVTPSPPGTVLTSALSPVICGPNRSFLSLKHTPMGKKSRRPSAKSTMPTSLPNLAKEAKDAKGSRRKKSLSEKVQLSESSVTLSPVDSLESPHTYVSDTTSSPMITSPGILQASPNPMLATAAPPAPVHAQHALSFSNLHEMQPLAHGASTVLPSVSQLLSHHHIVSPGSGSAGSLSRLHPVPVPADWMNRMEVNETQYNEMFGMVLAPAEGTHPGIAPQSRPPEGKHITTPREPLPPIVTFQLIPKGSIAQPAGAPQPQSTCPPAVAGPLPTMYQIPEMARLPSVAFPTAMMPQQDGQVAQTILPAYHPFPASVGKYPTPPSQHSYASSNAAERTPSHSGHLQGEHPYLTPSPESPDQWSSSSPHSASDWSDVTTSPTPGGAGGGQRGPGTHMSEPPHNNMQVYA
SMILES,composite z-score [1],composite z-score [2],composite z-score [3],composite z-score [4],composite z-score [5],composite z-score [6],composite z-score [7],z-score [8],composite z-score [9],composite z-score [10]
COC(=O)C(CC#Cc1ccc2c(c1)[C@]1(C(=O)N2)[C@H](C(=O)N2CCc3cc(OC)c(OC)cc3C2)[C@H]2C(=O)O[C@H](c3ccccc3)[C@H](c3ccccc3)N2[C@@H]1c1ccccc1OCCO)C(=O)OC,-0.385,1.03,-0.0037,0.738,1.15,1.67,1.25,1.31 (inactive),0.529,-0.0346
CC(C)C[C@@H]1NC(=O)[C@@]23C(=O)N[C@@H](Cc4ccccc4)C2[C@H](C)[C@@]2(C)O[C@H]2C3/C=C/C/C=C\CNC(=O)CNC1=O (stereo not given in full),-0.351,0.0664,-0.13,0.573,0.0474,0.458,0.325,-0.866 (inactive),-0.175,-0.48
Cc1ccccc1C(O)C1C=CC2C(=O)N(c3ccccc3)C(=O)C2N1Nc1ccccc1 (stereo not given),0.457,0.573,0.133,1.15,1.61,2.18,1.31,-1.78 (inactive),1.06,0.0741
C=CCC(OC(C)=O)[C@@H]1[C@@H](N(Cc2cc3ccccc3o2)C(=O)c2cccc3ccccc23)c2cc(OCCCO)ccc2N1C(=O)c1ccc2ccccc2n1 (stereo not given in full),1.68,0.27,-0.116,0.0823,0.16,-0.0193,-0.112,-1.53 (inactive),-0.061,-0.125
COC(=O)[C@@]1(Cc2ccccc2)[C@H]2c3cc(C(=O)N(C)C)n(Cc4ccc(C(F)(F)F)nc4)c3C[C@H]2CN1C(=O)c1ccccc1,0.261,0.0724,0.233,0.699,1.67,1.9,1.48,0.0597 (inactive),1.74,-0.126
C=CC[C@@]12N=C(c3ccc(OCCCO)cc3)O[C@@H]1c1ccccc1N(CCC)C2=O,0.953,-0.0868,0.0528,0.288,0.381,0.984,1.21,2.39 (inactive),0.298,-0.0645
CO[C@H]1O[C@H](CO)[C@@H](OC(=O)Nc2ccccc2)[C@H](OC(=O)Nc2ccccc2)[C@H]1OC(=O)Nc1ccccc1,-0.114,0.0396,0.118,1.17,0.971,0.888,1.34,0.921 (inactive),0.0643,-0.0296
CC(C)(C)OC(=O)CC[C@@]1(C(=O)NCCN2CCOCC2)N=C(c2ccc(OCCCO)cc2)O[C@@H]1c1ccccc1CN=[N+]=[N-],0.202,0.213,0.0154,0.167,0.422,1.54,0.914,5.92 (inactive),0.157,0.0106
Cc1ccc(S[C@]2(C(=O)NC(C)C)CC(=O)N(C3CCCCC3)[C@@H]2c2ccc(CO)cc2I)cc1,-0.183,2.15,-0.0257,0.308,0.777,0.897,1.33,-4.76 (inactive),0.276,-0.399
C=CCC(OC(C)=O)[C@@H]1[C@@H](N(Cc2ccc(-c3cccc(C(F)(F)F)c3)o2)C(=O)Cc2ccc(F)cc2)c2cc(OCCCO)ccc2N1C(=O)Cc1ccc2ccccc2c1 (stereo not given in full),0.136,-0.648,-0.129,0.53,-0.349,-0.257,-0.285,0.116 (inactive),-0.106,-0.212
CC(C)NC(=O)[C@@H]1c2ccccc2C(=O)N(Cc2ccc(OC(F)(F)F)cc2)[C@H]1c1ccc(CO)cc1,0.33,-0.0722,0.242,0.625,1.05,0.765,1,-1.05 (inactive),1.35,2.21
CCCC[C@H]1OB(O)C[C@H]2C1=C(COc1ccccc1)C[C@H]1C(=O)C=CC(=O)[C@H]12,-0.315,0.351,-0.0503,0.603,0.489,0.169,0.19,-1.1 (inactive),0.23,0.316
COc1cc(C(O)C2C=CC3C(=O)N(c4ccccc4)C(=O)C3N2Nc2ccccc2)cc(OC)c1OC (stereo not given),0.251,0.36,0.218,1.14,1.68,1.92,1.17,1.07 (inactive),1.48,0.189
CN1C(=O)C2C=CC(C(O)c3ccc(-c4ccccc4)s3)N(NC(=O)OC(C)(C)C)C2C1=O (stereo not given),0.905,0.286,-0.229,0.419,1.58,1.88,1.21,0.392 (inactive),0.913,-0.0618
CN(C)CCCCNC(=O)[C@H]1C[C@H]2C(=O)NCC(=O)N2[C@H]1c1ccc(O)cc1,-0.772,-1.42,-0.273,-0.814,-0.929,0.68,1.07,5.11 (inactive),0.0525,-0.407
CCCCCCc1nc(-c2ccc(-c3ccc(Cl)c(Cl)c3)o2)cc2c1[Si](C(C)C)(C(C)C)OC2,0.0736,-0.207,-0.162,-0.632,-1.01,-0.14,0.262,1.25 (inactive),-0.634,-0.134

SMILES,composite z-score [1],composite z-score [2],composite z-score [3],composite z-score [4],composite z-score [5],composite z-score [6],composite z-score [7],z-score [8],composite z-score [9],composite z-score [10]
COc1ccc([Si](C)(C)[C@H]2[C@H](CCO)O[C@@]3(C(=O)N(Cc4cccc(N(C=O)c5ccccc5)c4)c4ccccc43)[C@@H]2C)cc1,-0.364,0.35,0.0155,1.09,1.14,0.97,1.08,-0.837 (inactive),0.638,-0.236
CO[C@H]1O[C@H](CO)[C@@H](OC(=O)Nc2ccccc2-c2ccccc2)[C@H](OC(=O)Nc2ccccc2)[C@H]1OC(=O)Nc1ccccc1,0.164,0.514,-0.0067,1.25,1.48,1.55,1.33,1.66 (inactive),0.941,-0.0237
CCOC(=O)C1=CC[C@@H](c2ccccc2)N(S(=O)(=O)c2ccc(C)cc2)[C@H]1c1ccccc1I,-0.312,0.215,0.162,0.571,1.48,1.05,1.12,-2.08 (inactive),1.92,0.0662
COC(=O)[C@]1(CCC(=O)OC(C)(C)C)N=C(c2ccc(OCCCO)cc2)O[C@@H]1c1ccccc1N=[N+]=[N-],0.375,-0.135,-0.132,0.171,0.552,0.623,0.908,2.96 (inactive),0.219,-0.484
C=C(COC)C(=O)CC[C@H](OC(=O)c1cccnc1)c1ccc(OCCO)cc1,-0.21,0.43,-0.133,1.2,0.144,0.865,1.29,-0.742 (inactive),0.21,-0.0618
CC1CC/C=C\[C@H]2OC34C=CCN(C(C)(C)C)C(=O)[C@H]3N(CCCO)C(=O)[C@@H]4C2C(=O)O1 (stereo not given in full),0.142,-0.0052,-0.0063,0.716,-0.858,0.647,1.28,-0.281 (inactive),0.182,-0.169
CCCN1C(=O)[C@@]2(c3ccc([N+](=O)[O-])cc3)CC(=O)N(CC34CC5CC(CC(C5)C3)C4)[C@@H]2c2ccc(CO)cc21,0.402,-0.519,-0.165,-0.046,-0.421,0.0413,-0.58,0.244 (inactive),-0.103,-0.213
CCCCCC1=C2CNC(Cc3ccccc3)(C(=O)OC)C=C2C(C)C1=O (stereo not given),1.16,0.249,-0.0593,0.279,0.227,0.932,0.446,1.53 (inactive),0.602,0.604
COc1ccc([Si](C)(C)[C@@H]2[C@@H](CC(=O)N3CCC[C@H]3CO)O[C@]3(C(=O)N(Cc4ccc(N5CCOC5=O)cc4)c4ccccc43)[C@H]2C)cc1,-0.29,0.59,-0.155,-0.0087,0.01,0.717,1.01,-2.49 (inactive),0.138,-0.0994
O=C1O[C@@H](c2ccccc2)[C@@H](c2ccccc2)N2[C@@H](c3ccc(OCCO)cc3)[C@]3(C(=O)Nc4ccc(C#CC5(O)CCCCCC5)cc43)[C@@H](C(=O)O)[C@H]12,0.0507,0.733,-0.0579,0.635,0.456,1.24,1.07,0.259 (inactive),0.193,0.0176
COCCCN1C(=O)[C@@]2(c3ccc([N+](=O)[O-])cc3)CC(=O)N(CC34CC5CC(CC(C5)C3)C4)[C@@H]2c2ccc(CO)cc21,-0.145,-0.104,-0.0952,0.0256,-0.345,0.0024,1.05,-0.748 (inactive),-0.19,0.312
CN(C)C(=O)[C@]1(Cc2ccccc2)N=C(c2ccc(OCCCO)cc2)O[C@@H]1c1ccccc1CN=[N+]=[N-],-0.106,1.31,-0.0465,1.18,1.62,1.33,1.22,-0.783 (inactive),0.879,-0.126
[N-]=[N+]=Nc1ccccc1[C@@H]1OC(c2ccc(OCCCO)cc2)=N[C@]1(CCS(=O)(=O)c1ccccc1)C(=O)NCC(O)CO (stereo not given in full),0.158,0.372,-0.0125,0.0835,0.209,1.05,1.21,-0.463 (inactive),0.283,0.0401
CN(C)CCCNC(=O)[C@@]1(C)c2ccccc2C(=O)N(Cc2ccc(OC(F)(F)F)cc2)[C@H]1c1ccc(CO)cc1,0.462,-0.674,-0.0587,-0.959,-0.538,1.35,0.161,-2.46 (inactive),-0.329,-0.435
C=CCC(OC(C)=O)[C@@H]1[C@@H](N(Cc2cccc3ccccc23)C(=O)Cc2ccc(OC)cc2)c2cc(OCCCO)ccc2N1C(=O)Cc1ccc2ccccc2c1 (stereo not given in full),-0.289,-0.176,-0.14,0.184,-0.529,0.906,-0.29,-1.77 (inactive),0.165,-0.364
COC(=O)c1cccc([C@H]2OC(=CC(=O)OC(C)C)C[C@@H](c3cccc(C(=O)OC)c3)O2)c1,-0.3,2.67,0.357,1.14,1.08,1.4,1.12,0.946 (inactive),0.902,-0.289
